Test results from PubChem BioAssay (Tox21).
Results filed as inconclusive are left out. A call without a number means that no potency is given here. Calls of active or inactive are those of the source. Unless noted, calls follow the shape of the dose curve; as a rule, active = well fitted curve in the direction sought with a large enough effect in the repeat runs; inconclusive = weak or mixed curves; inactive = no such curve, though single readings can be large; an effect the other way counts as inactive or inconclusive.

Experiments:
[1] = A CellTox Green Cytotoxicity Assay to monitor cytotoxicity in HepG2 cells - 0 hour (AID 1224882); also: nearly all actives have a fitted effect of over 35% in size
Procedure, shortened: (§1)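 HepG2, 600 cells/well premixed w/ CellTox Green; 5 h settle, 37 C/5% CO2; pintool cpd add (DMSO); 37 C, 40 h; fluorescence read at 0, 8, 16, 24, 32, 40 h.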

[2] = A CellTox Green Cytotoxicity Assay to monitor cytotoxicity in HepG2 cells - 32 hour (AID 1224883); also: nearly all actives have a fitted effect of over 50% in size; also: potency is read from the fitted curve at half-maximal effect
Procedure, shortened: as §1

[3] = A CellTox Green Cytotoxicity Assay to monitor cytotoxicity in HEK293 cells - 8 hour (AID 1224884); also: nearly all actives have a fitted effect of over 35% in size; also: potency is read from the fitted curve at half-maximal effect
Procedure, shortened: (§2)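 Read-out: fluorescence of a cell-impermeant cyanine dye staining DNA of dead cells, proportional to cytotoxicity. HEK293, 600 cells/well with reagent, compound (23 nL DMSO) added after 5 h; reads at 0, 8, 16, 24, 32, 40 h.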

[4] = qHTS RealTime-Glo MT Cell Viability Assay in HEK293 cells - 24 hour (AID 1224886); also: potency is read from the fitted curve at half-maximal effect; nearly all actives have a fitted effect of over 50% in size
Procedure, shortened: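 Tox21 10K qHTS, HEK293, 600 cells/well, RealTime-Glo reagent co-dispensed with cells; 5 h preincubation, compound by pintool, 37 C, luminescence at 0–40 h.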

[5] = qHTS RealTime-Glo MT Cell Viability Assay in HepG2 cells - 0 hour (AID 1224889); also: nearly all actives have a fitted effect of over 50% in size
Procedure, shortened: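 Cells + NanoLuc/prosubstrate dispensed (600 cells/well) → 5 h at 37 C/5% CO2 → compounds in DMSO transferred → 40 h incubation at 37 C, luminescence read at 0, 8, 16, 24, 32, 40 h.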

[6] = A CellTox Green Cytotoxicity Assay to monitor cytotoxicity in HepG2 cells - 8 hour (AID 1224890); also: nearly all actives have a fitted effect of over 45% in size; also: potency is read from the fitted curve at half-maximal effect
Procedure, shortened: as §1

[7] = qHTS assay to identify small molecule antagonists of the estrogen receptor alpha (ER-alpha) signaling pathway using the BG1 cell line in the presence of 0.1 nM 17-beta-estradiol - cell viability counter screen (AID 1259241); also: nearly all actives have a fitted effect of over 40% in size; also: potency is read from the fitted curve at half-maximal effect
Procedure, shortened: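 Estradiol-stimulated (0.1 nM) VM7Luc4E2 cells exposed to compounds 22 hr; viability measured by fluorescence of cleaved CellTiter-Fluor substrate after 30 min.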

[8] = qHTS assay to identify small molecule antagonists of the androgen receptor (AR) signaling pathway using the MDA cell line in the presence of 0.5 nM R1881 - cell viability counter screen (AID 1259242); also: nearly all actives have a fitted effect of over 45% in size; also: potency is read from the fitted curve at half-maximal effect
Procedure, shortened: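 Live-cell protease fluorescence, CellTiter-Fluor, 30 min at 37C. Cells: MDA-kb2, 3,000/well, preincubated 5 hr. Compounds plus 0.5 nM R1881 final, 16 hr, 37C, 0% CO2.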

[9] = target: Androgen receptor (Homo sapiens) (UniProt P10275); test: qHTS assay to identify small molecule antagonists of the androgen receptor (AR) signaling pathway using the MDA cell line in the presence of 0.5 nM R1881 (AID 1259243); also: potency is read from the fitted curve at half-maximal effect; nearly all actives have a fitted effect of over 50% in size
Procedure, shortened: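 MDA-kb2, MMTV-luc (AR/GR elements); 3,000 cells/well; cpd + 0.5 nM R1881 final; 16 hr 37C, 0% CO2; ONE-Glo 30 min RT; luminescence.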

[10] = target: Estrogen receptor (Homo sapiens) (UniProt P03372); test: qHTS assay to identify small molecule antagonists of the estrogen receptor alpha (ER-alpha) signaling pathway using the BG1 cell line in the presence of 0.1 nM 17-beta-estradiol (AID 1259244); also: nearly all actives have a fitted effect of over 50% in size; also: potency is read from the fitted curve at half-maximal effect
Procedure, shortened: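 Luminescence after ONE-Glo (30 min, room temperature) measured ERE-luciferase activity in VM7Luc4E2 cells treated 22 h with compound and 0.1 nM final 17beta-estradiol as stimulator.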

[11] = qHTS assay to identify small molecule HDAC inhibitors - cell viability counter screen (AID 1259365); also: nearly all actives have a fitted effect of over 50% in size; also: potency is read from the fitted curve at half-maximal effect
Procedure, shortened: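 After overnight seeding at 1,500 cells per well, wild-type HCT-116 cultures took up compounds in DMSO for 2hr at 37 C. Viable cell content came from luminescence with CellTiter-Glo.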

[12] = qHTS assay to identify small molecule agonists of the sonic hedgehog signaling (Shh) pathway - cell viability counter screen (AID 1259366); also: nearly all actives have a fitted effect of over 50% in size; also: potency is read from the fitted curve at half-maximal effect
Procedure, shortened: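 Same-well cytotoxicity read. Gli1-Luc reporter 3T3 cells; compounds 24hr, 37C/5% CO2; CellTiter-Fluor fluorescence.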

[13] = qHTS assay to identify small molecule antagonists of the sonic hedgehog signaling (Shh) pathway - cell viability counter screen (AID 1259367); also: nearly all actives have a fitted effect of over 55% in size; also: potency is read from the fitted curve at half-maximal effect
Procedure, shortened: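 Viability was read by CellTiter-Fluor fluorescence in the same wells, reagent added 23 hr into compound treatment and incubated 1 hr at 37C. The 3T3 Gli1-Luc reporter cells (2,000/well) received conditioned medium after compound and ran 24 hr.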

[14] = qHTS assay to identify small molecule antagonists of the sonic hedgehog signaling (Shh) pathway (AID 1259369; calls by dose curve; also: potency is read from the fitted curve at half-maximal effect; nearly all actives have a fitted effect of over 45% in size)
Procedure, shortened: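 Luminescence readout: firefly Luc under Gli1 response element in 3T3Gli1-Luc cells (NIH/3T3 clone). Antagonist mode, stimulation by conditioned medium; compound exposure 24hr at 37 C, 5% CO2.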

[15] = qHTS RealTime-Glo MT Cell Viability Assay in HEK293 cells - 8 hour (AID 1224887); also: nearly all actives have a fitted effect of over 50% in size; also: potency is read from the fitted curve at half-maximal effect
Procedure, shortened: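 Luminescence readout at each listed time point; HEK293, 600 cells/well, RealTime-Glo MT reagent added with cells; compounds pinned (23 nL in DMSO) after 5 h at 37 C; continuous culture at 37 C.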

[16] = A CellTox Green Cytotoxicity Assay to monitor cytotoxicity in HEK293 cells - 16 hour (AID 1224888); also: nearly all actives have a fitted effect of over 35% in size; also: potency is read from the fitted curve at half-maximal effect
Procedure, shortened: as §2

[17] = qHTS assay to identify small molecule HDAC inhibitors (AID 1259364); also: potency is read from the fitted curve at half-maximal effect;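 also: wild-type HCT-116 cells with endogenous class I/II HDAC activity; nearly all actives have a fitted effect of over 45% in size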
Procedure, shortened: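 HCT-116 (wild type), 1,500 cells/well, overnight; compound 2 hr 37C 5% CO2; HDAC-Glo I/II reagent 30 min RT; luminescence readout.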

[18] = qHTS assay to identify small molecule agonists of the sonic hedgehog signaling (Shh) pathway (AID 1259368; calls by dose curve;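 also: NIH/3T3-derived 3T3Gli1-Luc cells carrying a stable Gli1-driven firefly luciferase reporter; series mostly up to about 92 µM; nearly all actives have a fitted effect of over 15% in size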)
Procedure, shortened: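 Read-out: firefly luciferase luminescence from a Gli1 response element reporter stably integrated in NIH/3T3-derived 3T3Gli1-Luc cells, measured 30 min at room temperature after reagent addition. Compound exposure lasted 24 hr at 37 C, 5% CO2.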

Sequence of Estrogen receptor (Homo sapiens) (P03372 whole entry, looked up): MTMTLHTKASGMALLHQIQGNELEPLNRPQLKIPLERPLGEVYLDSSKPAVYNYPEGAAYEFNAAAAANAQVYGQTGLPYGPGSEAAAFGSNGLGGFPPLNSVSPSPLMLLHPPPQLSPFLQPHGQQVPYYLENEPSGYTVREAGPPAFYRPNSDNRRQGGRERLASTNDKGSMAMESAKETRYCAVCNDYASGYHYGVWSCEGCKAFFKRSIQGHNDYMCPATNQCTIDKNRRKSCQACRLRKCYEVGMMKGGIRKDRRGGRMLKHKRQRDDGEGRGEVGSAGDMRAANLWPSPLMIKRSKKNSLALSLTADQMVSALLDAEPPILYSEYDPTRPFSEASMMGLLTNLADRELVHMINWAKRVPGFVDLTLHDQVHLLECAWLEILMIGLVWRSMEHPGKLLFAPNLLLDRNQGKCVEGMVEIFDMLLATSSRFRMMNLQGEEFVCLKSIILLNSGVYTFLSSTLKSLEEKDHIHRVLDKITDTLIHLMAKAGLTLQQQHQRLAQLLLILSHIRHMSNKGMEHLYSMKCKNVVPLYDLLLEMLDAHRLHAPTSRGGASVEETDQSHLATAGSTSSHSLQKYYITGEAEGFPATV
Sequence of Androgen receptor (Homo sapiens) (P10275 whole entry, looked up): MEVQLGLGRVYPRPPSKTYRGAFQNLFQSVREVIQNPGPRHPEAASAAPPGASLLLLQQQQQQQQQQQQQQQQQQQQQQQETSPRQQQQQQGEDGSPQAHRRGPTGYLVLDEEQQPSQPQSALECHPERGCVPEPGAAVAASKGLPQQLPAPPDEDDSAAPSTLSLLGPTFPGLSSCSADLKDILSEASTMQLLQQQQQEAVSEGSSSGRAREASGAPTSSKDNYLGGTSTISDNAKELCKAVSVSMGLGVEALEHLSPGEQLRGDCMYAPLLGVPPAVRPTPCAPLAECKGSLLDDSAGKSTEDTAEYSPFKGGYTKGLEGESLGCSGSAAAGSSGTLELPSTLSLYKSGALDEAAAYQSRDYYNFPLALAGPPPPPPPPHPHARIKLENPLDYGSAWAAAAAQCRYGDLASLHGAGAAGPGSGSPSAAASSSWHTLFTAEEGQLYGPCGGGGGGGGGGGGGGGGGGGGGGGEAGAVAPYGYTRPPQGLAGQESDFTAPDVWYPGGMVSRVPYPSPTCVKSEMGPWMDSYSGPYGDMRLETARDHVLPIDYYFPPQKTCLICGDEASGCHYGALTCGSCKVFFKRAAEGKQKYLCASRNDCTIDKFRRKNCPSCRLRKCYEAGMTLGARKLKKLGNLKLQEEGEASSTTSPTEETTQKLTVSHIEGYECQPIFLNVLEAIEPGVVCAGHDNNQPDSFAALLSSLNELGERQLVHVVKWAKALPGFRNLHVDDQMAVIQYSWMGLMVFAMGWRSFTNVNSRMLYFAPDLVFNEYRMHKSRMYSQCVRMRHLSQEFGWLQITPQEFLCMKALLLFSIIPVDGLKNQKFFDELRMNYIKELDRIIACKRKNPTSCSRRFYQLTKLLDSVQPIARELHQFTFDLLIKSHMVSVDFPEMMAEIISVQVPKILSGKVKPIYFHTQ

| Structure (SMILES) | Potency [1] | Potency [2] | Potency [3] | Potency [4] | Potency [5] | Potency [6] | Potency [7] | Potency [8] | Potency [9] | Potency [10] | Potency [11] | Potency [12] | Potency [13] | Potency [14] | Potency [15] | Potency [16] | Potency [17] | Potency [18] |
| --- | --- | --- | --- | --- | --- | --- | --- | --- | --- | --- | --- | --- | --- | --- | --- | --- | --- | --- |
| N=C1C=CC(=C(c2ccc(N)cc2)c2ccc(N)cc2)C=C1 | inactive | inactive | inactive | 3.47 µM (active) | inactive | inactive | 30.6 µM (active) | 9.69 µM (active) | 3.06 µM (active) | 7.7 µM (active) | 24.3 µM (active) | 21.7 µM (active) | 19.3 µM (active) | 12.2 µM (active) | – | – | – | – |
| Nc1ccc(N)c2ccccc12 | inactive | 54.9 µM (active) | inactive | – | inactive | inactive | 19.3 µM (active) | 61.1 µM (active) | 19.3 µM (active) | 12.2 µM (active) | – | 61.1 µM (active) | 61.1 µM (active) | 12.2 µM (active) | 24.5 µM (active) | inactive | inactive | inactive |
| O=C1c2c(O)ccc(Nc3ccc(CCO)cc3)c2C(=O)c2c([N+](=O)[O-])ccc(O)c21 | inactive | inactive | inactive | – | – | inactive | – | – | – | inactive | – | – | 48.6 µM (active) | – | 43.6 µM (active) | inactive | inactive | inactive |
| CCCCCCCC[N+](CCCCCCCC)(CCCCCCCC)CCCCCCCC | inactive | 21.8 µM (active) | 24.5 µM (active) | – | – | 34.6 µM (active) | 61 µM (active) | 9.67 µM (active) | – | 2.16 µM (active) | 61 µM (active) | 17.2 µM (active) | 27.3 µM (active) | 0.768 µM (active) | 12.3 µM (active) | 21.8 µM (active) | inactive | inactive |
| c1cc(C(c2ccc(OCC3CO3)cc2)c2ccc(OCC3CO3)cc2)ccc1OCC1CO1 (stereo not given) | inactive | inactive | inactive | – | inactive | inactive | inactive | inactive | – | inactive | inactive | 61.1 µM (active) | – | – | inactive | – | inactive | inactive |
| O=C(Oc1ccccc1)c1ccccc1C(=O)Oc1ccccc1 | inactive | inactive | inactive | – | – | inactive | inactive | inactive | – | inactive | inactive | – | inactive | – | inactive | – | inactive | inactive |
| O=C(Nc1cccc([N+](=O)[O-])c1)c1cc2ccccc2cc1O | inactive | inactive | inactive | – | inactive | inactive | inactive | 6.86 µM (active) | 5.45 µM (active) | 5.45 µM (active) | inactive | inactive | – | – | inactive | inactive | 1.54 µM (active) | inactive |
